High-throughput results deposited in PubChem BioAssay by National Center for Advancing Translational Sciences (NCATS).
TDP1 cell CPT: qHTS for Inhibitors of human tyrosyl-DNA phosphodiesterase 1 (TDP1): qHTS in cells in presence of CPT; hit rate 12% among 420,000; Potency, µM (titrated, usually from 46.2 µM), without a hit: at the highest dose activity change, negative = growth inhibition, hits mostly inhibitors; chicken DT40 Tdp1-/-;hTDP1 cells + 20 nM CPT, ATP luminescence, 48 h; AID 686979, 2013; further: potency means the concentration at half of the fitted maximal effect; nearly all actives have a fitted effect of over 55% in size
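Chicken DT40 Tdp1-/- cells stably complemented with human TDP1 were seeded at 400 cells/well in medium containing 20 nM camptothecin, exposed to pin-transferred compounds, and grown at 37 °C for at least 48 hr. Viability was read as ATP luminescence.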
TDP1 cell noCPT: qHTS for Inhibitors of human tyrosyl-DNA phosphodiesterase 1 (TDP1): qHTS in cells in absence of CPT. DT40 Tdp1-/- hTDP1 cells, no CPT, ATP luminescence, 48 h. Potency, µM (series often up to 46.2 µM), for the others: at the top dose activity change, negative = growth inhibition, hits mostly inhibitors. hit rate 15% among 420,000; further: potency means the concentration at half of the fitted maximal effect; nearly all actives have a fitted effect of over 55% in size
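Compound effects on proliferation are scored in DT40 Tdp1-/-;hTDP1 cells in the absence of CPT. ATP levels (CellTiter-Glo luminescence) are recorded after a ≥48 hr, 37 °C incubation.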
ELG1 DNA repair: qHTS screen for small molecules that inhibit ELG1-dependent DNA repair in human embryonic kidney (HEK293T) cells expressing luciferase-tagged ELG1. HEK293T ELG1-luciferase reporter, luminescence, 16 h; DNA damage induced by 5-fluorouridine. Potency, µM (series often up to 46.1 µM), inactives show top-dose activity change, negative = inhibition, most hits filed as inhibitors. hit rate 2.3% among 330,000; further: potency means the concentration at half of the fitted maximal effect; nearly all actives have a fitted effect of over 55% in size
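Overnight (16 hr) co-exposure of 2,000 cells/well to 5-fluorouridine and compound at 37 °C preceded detection. Luciferase was quantified via ONE-Glo luminescence; loss of signal denotes inhibition.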
HT1080-NT tox: qHTS for induction of synthetic lethality in tumor cells producing 2HG: qHTS for the HT-1080-NT fibrosarcoma cell line | HT-1080-NT fibrosarcoma viability, CellTiter-Glo ATP luminescence, 48 h | Potency, µM (doses to about 46.1 µM), without a hit: at the highest dose activity, negative = less viability, hits mostly cytotoxic | hit rate 1.6% among 360,000;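 further: NT is the 2HG producing partner of a matched IDH1 knockdown line; potency means the concentration at half of the fitted maximal effect; 0% = DMSO-treated cells and -100% = media-only wells without cells; nearly all actives have a fitted effect of over 55% in size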
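Fibrosarcoma NT cells, 750 per well in 5% FBS RPMI, were exposed to compound for 48 hours. Viability: CellTiter-Glo luminescence.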
IL1B secr inh: qHTS for Inhibitors of Inflammasome Signaling: IL-1-beta AlphaLISA Primary Screen; hit rate 4.7% among 360,000; THP-1 LPS/ATP IL-1B secretion, AlphaLISA, 16 h; active compounds read low; activity change, % at 57.5 µM; in the data active means activity change below about -50%; inconclusive means mostly about -30% to -49%
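THP-1 cells pretreated 1 hr with compounds (up to 57.5 uM final), then stimulated with LPS (250 ng/mL final) plus ATP (1.25 mM final); secreted IL-1B measured by AlphaLISA after 16 hr, decreased signal indicating inhibition.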
HT1080 IDH1KD tx: qHTS for induction of synthetic lethality in tumor cells producing 2HG: qHTS for the HT-1080-IDH1KD cell line | AID 686971, 2013 | hit rate 2% among 360,000 | HT-1080 IDH1 knockdown viability, ATP luminescence, 48 h | Potency, µM (series often up to 46.1 µM), for the others: at the highest dose activity, negative = toxicity, most hits filed as cytotoxic;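 further: potency means the concentration at half of the fitted maximal effect; 0% = DMSO wells and -100% = cell-free medium wells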
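IDH1KD HT-1080 cells, 750/well, RPMI + 5% FBS; compound pinned after 2 h settling; 48 h, 37 °C; CellTiter-Glo luminescence; % activity normalised to DMSO and no-cell wells; curves fitted, classed by r2 and efficacy.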
Numbers without * were called inactive; ? = inconclusive; / = not tested or not shown; [ ] = another dose, or the depositor's remark. An excerpt weighted towards active compounds, which were near 19% of everything screened. Unless noted, the call rests on the fitted dose curve; in most records, active means well fitted curve in the direction sought with a large enough effect; inconclusive means small, poorly fitted or top-dose-only effect, or another doubt; inactive means no such curve, though single readings can be large; an effect the other way counts as inactive or inconclusive. Unless noted, on the % scale 0 is the no-effect control and ±100 the full control effect.

SMILES	TDP1 cell CPT	TDP1 cell noCPT	ELG1 DNA repair	HT1080-NT tox	IL1B secr inh	HT1080 IDH1KD tx
Cc1cc(C)cc(NC(=O)CSc2nc(=O)n(CCCN3CCOCC3)c3c2CCCC3)c1	-26%	?	-30%	1%	-52*	-6%
COc1ccc(S(=O)(=O)N2CCOCC2)cc1NC(=O)CCCSc1ccccc1	-30%	0%	/	8%	0	9%
CSc1ccc2cc(CNCc3ccccc3F)c(N3CCCC(CO)C3)nc2c1 (stereo unspecified)	-6%[9.04 µM]	-12%	/	/	/	/
COCCNc1nc(Oc2cccc(NC(C)=O)c2)c2sc(-c3ccccc3)cc2n1	?	?	/	-5%	-22	0%
Cc1cc(Cl)ccc1C(O)c1ncc(-c2cccc3ccccc23)[nH]1 (stereo unspecified)	?	?	/	?	-27	?
CCOCCCNC(=O)c1[nH]c2cc(OC)ccc2c1Sc1ccccc1	-25%	-4%	/	/	/	/
CC(C)c1ccc(NC(=O)C2CCN(S(=O)(=O)c3ccc4c(c3)NC(=O)CO4)CC2)cc1	?	23µM*	-3%	-18%	-6	-16%
CC(C)C[C@H]1CN=C(Nc2ccccc2)N1CCc1cccc(F)c1	10µM*	?	4%	3%	-52*	-17%
O=C(O)c1ccc(/C=C2\SC(=S)N(Nc3ccccc3)C2=O)cc1	5%	0%	10%	?	44	4.6µM*
CC(=O)c1c(C)oc2c1cc(NS(=O)(=O)c1ccc(C(C)(C)C)cc1)c1ccccc12	?	21µM*	/	/	/	/
CCOC(=O)C1CCN(C(=O)C2COc3ccccc3O2)CC1 (stereo unspecified)	?	3%	6%	10%	7	14%
C=CCC[C@@H](Cc1ccc(F)cc1)C(=O)OC[C@@H](Cc1c[nH]c2ccccc12)NC(=O)[C@@H](CC=C)CC(=O)N[C@@H](CO)Cc1ccccc1	23µM*	?	3%	-1%	-19	-3%
Cc1ccc(/C=C2\SC(=S)N(CC3CCCO3)C2=O)o1 (stereo unspecified)	?	?	-1%	-1%	-96*	-1%
CC(C)(C)c1nc2cc(Cl)c([N+](=O)[O-])cc2o1	?	23µM*	17%	-28%	?	?
CN1OC[C@@H]2CN(C(=S)NCCc3ccccc3)[C@H](c3ccccc3Br)C[C@@H]21	?	16µM*	/	-17%	-25	?
CC(=O)N1c2c(cc(Br)cc2S(=O)(=O)N2CCOCC2)CC1C (stereo unspecified)	-4%	-12%	-1%	9%	-4	2%
O=C(C1CCCN(S(=O)(=O)c2cccc3cccnc23)C1)N1CCc2ccccc21 (stereo unspecified)	23µM*	16µM*	?	-18%	33	0%
COc1ccc(NC(=O)CSC2=Nc3ccccc3C3=NC(CC(=O)NCc4ccc5c(c4)OCO5)C(=O)N23)cc1 (stereo unspecified)	-23%	-8%	/	/	/	/
CCOC(=O)CNC(=S)N(Cc1ccco1)Cc1ccccc1Cl	?	7%	8%	8%	-14	-2%
CN(C)C(=O)NC1c2ccccc2-c2ccccc21	-2%	14%	-5%	3%	0	6%
CCOC(=O)[C@H]1[C@H]2COc3ccc(OC)cc3[C@@H]2N2C(=O)c3cc(OC)ccc3NC(=O)[C@@]12C	-18%	-23%	2%	7%	-18	5%
